Assay outcomes from PubChem BioAssay.
AID504770 – E. coli YBA685 growth inhibition, screen for V. cholerae RctB inhibitors; E. coli YBA685 rctB-dependent plasmid, OD600 growth, 3 h; active compounds read low; z-score (test concentration not listed); hit rate 0.27% among 130,000; AID 504770; in the data active = z-score below about -2, passing the limit was not always enough
Polio RdRp inh – inhibitors of poliovirus RNA polymerase binding and polymerization | P03300 | poliovirus polymerase elongation, fluorescence polarization; active compounds read low | % elongation, % (compound at 16.7 µg/mL) | hit rate 0.66% among 150,000; in the data active = % elongation below about 90%
Mtb MbtI inh – MbtI salicylate synthase inhibition; AID 493033; P9WFX0; inhibition, % (concentration not given with the values); purified MbtI enzyme, fluorescence intensity read-out; hit rate 0.89% among 100,000; in the data active = inhibition mostly above about 56%, no sharp cut-off; inactive = mostly below about 77%
Target sequence (P9WFX0 whole entry, looked up): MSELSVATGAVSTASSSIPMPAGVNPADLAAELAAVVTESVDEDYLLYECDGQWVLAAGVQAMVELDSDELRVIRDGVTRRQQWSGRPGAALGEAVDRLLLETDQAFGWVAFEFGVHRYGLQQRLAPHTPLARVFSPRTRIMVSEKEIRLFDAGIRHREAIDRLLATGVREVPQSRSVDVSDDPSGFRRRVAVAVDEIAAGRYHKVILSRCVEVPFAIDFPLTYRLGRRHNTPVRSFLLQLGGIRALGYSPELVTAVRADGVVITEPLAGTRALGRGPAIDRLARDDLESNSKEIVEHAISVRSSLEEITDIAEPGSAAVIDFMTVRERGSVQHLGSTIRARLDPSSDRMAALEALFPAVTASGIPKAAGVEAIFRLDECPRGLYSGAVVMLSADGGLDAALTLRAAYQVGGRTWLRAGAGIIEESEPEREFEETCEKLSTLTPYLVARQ
MenB inh – inhibitors of Mycobacterium tuberculosis MenB enzyme; inhibition, % (no concentration beside the values); MenB enzyme assay, absorbance read-out; AID 540299; hit rate 0.43% among 100,000; P9WNP5; in the data active = inhibition above about 21%, passing the limit was not always enough
The depositor's hits bear a star; x = no result shown; ! = a repeat was not active. Most compounds without a hit are left out; they make up all but 1.5% or so of the library.

SMILES	AID504770	Polio RdRp inh	Mtb MbtI inh	MenB inh
CN(C)C(=O)CSc1ccccc1C(=O)O	0.8	106	4	-17
COC(CNC(=O)c1ccc2c(c1)C(=O)N(CCc1ccccc1)C2=O)OC	-0.3	104	3	-29
COC(=O)c1ccc(CSc2cc(C)[nH]c(=O)n2)o1	0.95	101	19	12
CN(C)c1nc(Nc2ccccc2)nc(N(C)C)n1	-0.5	99	5	34
Cc1ccc(S(=O)(=O)Nc2c(C#N)c3nc4ccccc4nc3n2Cc2ccccc2)cc1	0.25	73*	-22	-33
Nc1nnc(SCC(O)Cn2c3c(c4ccccc42)CCCC3)s1 (stereo not given)	-0.1	103	x	25*
Cc1ccc(N2C(=O)c3ccccc3C2=O)cc1	0	98	-3	13
O=C1C=CC(=O)N1c1ccccc1C(F)(F)F	-2.5*	101	98*	x
O=C(CN(Cc1ccccc1)C(=O)Cn1nnc(-c2ccc(F)cc2)n1)NC1CCCC1	-0.4	103	-11	-39
CCn1c(COc2cccc(C)c2)nnc1SCC(=O)NC(C)(C)C	2.5	103	12	41*
O=C1C=CC(=O)N1c1ccc(C(F)(F)F)cc1	-1	x	x	x
CC1=NN(c2ccccc2)C(=O)/C1=C1/C(=O)N(c2ccccc2)N=C1C	0.3	57*	9	-11
COc1ccccc1CNC(=O)CSCc1nc(-c2ccccc2F)oc1C	0.75	100	1	-6
COc1cccc(C2N(Cc3ccccc3)C(=O)C2(F)F)c1OC (stereo not given)	1.8	89*	0	x
CC(C)CCNC(=O)C1CC(=O)N(CCC(C)C)C1 (stereo not given)	-0.15	x	x	x
COc1cccc(CNCC2CCCO2)c1OCC(=O)NC(C)(C)C (stereo not given)	-0.25	99	-12	-70
O=C(CSc1ccc2nc(-c3ccccc3)cn2n1)Nc1ccccc1	x	87*	x	x
O=C1NC2=C(C(=O)OC2)C(c2ccc(F)cc2)N1 (stereo not given)	-0.9	102	13	-3
CCS(=O)(=O)c1ncc(Cl)c(C(=O)Nc2ccc(Cl)cc2)n1	-0.85	103	63*	-14
c1ccc(-c2nnc(-c3cccnc3)nc2-c2ccccc2)cc1	-0.3	98	-46	0
Cc1cc(=O)oc2cc(OCC(=O)Oc3ccc4c(c3)OCO4)ccc12	-0.15	83*	73	0
CCOC(=O)c1c(NC(=O)/C(C#N)=C/c2ccc(OC)cc2)sc2c1CCC2	x	106	x	x
COC(=O)CN(C)c1nnc(N)s1	-0.75	91	96*	-5
COc1ccc(CC(N)C(=O)N[C@@H]2C(O)[C@H](n3cnc4c(N(C)C)ncnc43)O[C@@H]2CO)cc1 (stereo not given in full)	x	101	4	-10
Cc1ccc(C(=O)c2ccc(C)c(C)c2)cc1C	0.3	102	3	-21
SMILES	AID504770	Polio RdRp inh	Mtb MbtI inh	MenB inh
COc1ccc2cc([C@H](C)C(=O)O)ccc2c1	0.85	99	-1	-7
Cn1c(Cc2ccccc2)n[nH]c1=S	1.3	101	52	-26
CSc1cccc(NC(=S)N(C)C)c1	-1.1	99	74*	-57
O=C1C(=Cc2ccccc2)C(=O)c2ccccc21	0.85	93	95*	-96
Cc1ccc(S(=O)(=O)N2CCN(Cn3nc(Nc4ccccc4F)sc3=S)CC2)cc1	-0.55	102	94*	4
CCc1ccc(NC(=O)Nc2cn(C)c(=O)c3ccccc23)cc1	x	70*	x	x
O=C(Nc1ccc2c(c1)OCO2)C12CC3CC(CC(O)(C3)C1)C2	-0.5	105	-8	5
O=C(OCc1ccccc1Oc1ccccc1)c1ccccn1	-0.15	101	-4	-24
N#Cc1cccc(NC(=O)Nc2cccs2)c1	-3.1*	101	13	12
Cc1nn(-c2ccccc2)cc1/C=C1/CN(C)C/C(=C/c2cn(-c3ccccc3)nc2C)C1=O	0.65	110	5	-26
c1ccc(-c2nn3c(-c4ccccc4)nnc3s2)cc1	0.5	101	19	-3
CC(=O)Oc1ccc(-c2ccc(C(=O)O)cc2)cc1C	-0.1	103	-10	x
Fc1ccc(-c2ccc(NCc3ccccc3)nn2)cc1	-0.65	104	-5	-51
O=C(O)C1C2C=CC(C2)C1C(=O)Nc1cccc(Br)c1 (stereo not given)	0	97	-3	26*
CCOC(=O)c1nnc(Cc2ccccc2OC)o1	-1	104	-9	-9
O=S(=O)(c1ccc(N2CCC(CNc3nc4ccccc4s3)CC2)cc1)N1CCOCC1	1.6	103	43	39*
O=c1cc(CSc2ccc(Cl)cc2)[nH]c(=S)[nH]1	-0.75	99	58*	-79
Cc1ccc(CNCCN2CCOCC2)o1	-0.55	104	x	4
N#Cc1c2c(c(-c3ccccc3)[nH]c1=S)CCCC2	0.35	101	51*	-22
CCOC(=O)c1csc2c1CCC/C2=N/OC(C)=O	-0.25	103	-9	-17
CCn1c(CSc2ncccn2)nc2cc(C(=O)O)ccc21	-0.2	86	8	-23
COc1ccc(CNC(=O)CCCn2c(=O)oc3ccccc32)cc1	0.85	101	-31	18
O=C(COc1ccccc1)c1ccc(O)c(O)c1O	-1.8	101	94*	-21
CN1/C(=C/C=C(C#N)C#N)C=Cc2ccccc21	-0.8	104	-7	-13
COCCn1c(SCC(=O)Nc2ccc3c(c2)OCO3)nnc1-c1c[nH]c2ccccc12	-0.25	x	x	x
SMILES	AID504770	Polio RdRp inh	Mtb MbtI inh	MenB inh
CCOC(OCC)n1c(=S)n(C(OCC)OCC)c2ccccc21	0.75	83*	94*	-17
O=C(NCCc1ccc(O)c(O)c1)C(F)(F)F	0.6	101	85*	x
Cc1c(-c2nc3cc(Cl)ccc3n2Cc2ccccc2)cc(C#N)n1C	-0.3	97	39	-27
NNc1ccc(Br)cc1	-6.3*	106	x	22
C#CC(=O)OCC(=O)Nc1ccc(C)c(C)c1	0.4	89*	66*	-25
O=C(O)CON=C1C2CC3CC(C2)CC1C3	0.95	78*	0	10
Cc1cccc2nc(-c3cc4ccccc4s3)oc(=O)c12	1.4	x	x	x
C(=NCc1ccccc1)c1cn(-c2ccccc2)nc1-c1cc2ccccc2o1	-1	104	9	-11
O=C(Cn1cnc2ccccc2c1=O)N1CCCCCC1	1.4	100	5	33*
Cc1ccc(NC(=O)N(C)CCOc2ccccc2)cc1	0.4	105	-12	-5
O=C(CSc1nnc(Cc2ccccc2)o1)N(c1ccccc1)c1ccccc1	0.05	98	75*	33
Cc1cc(-c2csc(CC#N)n2)c(C)n1Cc1ccc2c(c1)OCO2	-1.1	109	16	9
CCOC(=O)/C=c1\[nH]c(=O)/c(=C\c2ccc(C)s2)s1	0.55	163	1	-48
CCOc1ccc(-c2cc(N)n(S(=O)(=O)c3ccccc3)n2)cc1	1.8	x	x	x
N#CCC(=O)c1ccco1	-0.15	107	-1	-34
O=C(COc1ccc(Br)cc1F)NCCc1ccccn1	-0.75	103	-12	-22
COc1ccc2nc(C(=O)O)sc2c1	0.35	86*	x	0
CCOC(=O)c1sc(NC(=O)C2c3ccccc3Oc3ccccc32)c(C#N)c1C	x	76*	x	x
